In PubChem BioAssay (EPA / NIEHS) one finds outcome and AC50 data, which are given here for twelve compounds.

Structures are written as SMILES. Inconclusive results are not listed. Active and inactive are the calls of the source. The calls were made as follows: active = hit-call score of the fitted dose curve at least 0.9, where 1 is the maximum; inconclusive = response in the unintended direction; inactive = score below 0.9.

Experiment [1] concerns the target cAMP-dependent protein kinase catalytic subunit alpha (Homo sapiens) (UniProt P17612). The experiment in a line: NVS_ENZ_hPKA: NovaScreen (NVS) Enzymatic Assay for human Protein Kinase A (PKA) (AID 2283192). A digest of the protocol: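 Recombinant human PKA with specific fluorescent substrate, product separated by electrophoretic mobility shift, read 1 h after dosing. Primary screen at 25 uM in duplicate; actives then run in concentration-response up to 50 uM, activity relative to DMSO.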

Experiment [2] addresses human Phosphoinositide 3-kinase alpha (PI3Ka), PIK3CA (gene 5290) (UniProt P42336). Put plainly: NVS_ENZ_hPI3Ka: NovaScreen (NVS) Enzymatic Assay for human Phosphoinositide 3-kinase alpha (PI3Ka) (AID 2283196). A digest of the protocol:
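Duplicate single-point screen (25 uM), then singleton dose-response (max 50 uM) for compounds meeting the threshold. Cell-free kinase reaction, 1 h; fluorescent mobility-shift readout.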

Experiment [3] deals with Serine/threonine-protein phosphatase PP1-alpha catalytic subunit (Homo sapiens) (UniProt P62136). The experiment in a line: NVS_ENZ_hPPP1CA: NovaScreen (NVS) Enzymatic Assay for human Protein Phosphatase 1 Aatalytic subunit Alpha (PPP1CA) (AID 2283200). A digest of the protocol: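 Recombinant enzyme activity read by fluorescence with electrophoretic mobility shift separating substrate from product, 1.33 h after dosing; loss of signal vs DMSO baseline. Primary screen in duplicate at 25 uM; actives retested in concentration-response up to 50 uM.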

Experiment [4] has as its target human Protein Tyrosine Phosphatase Non-receptor Type 1 (PTPN1), PTPN1 (gene 5770) (UniProt P18031). Put plainly: NVS_ENZ_hPTPN1: NovaScreen (NVS) Enzymatic Assay for human Protein Tyrosine Phosphatase Non-receptor Type 1 (PTPN1) (AID 2283201). A digest of the protocol:
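Cell-free fluorogenic-substrate activity assay on recombinant enzyme, read 1.33 h after dosing by fluorescence and electrophoretic mobility shift; loss of signal vs DMSO baseline. Primary screen in duplicate at 25 uM, hits then run in concentration-response up to 50 uM.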

The target in experiment [5] is Tyrosine-protein phosphatase non-receptor type 12 (Homo sapiens) (UniProt Q05209). Put plainly: NVS_ENZ_hPTPN12: NovaScreen (NVS) Enzymatic Assay for human Protein Tyrosine Phosphatase Non-receptor Type 12 (PTPN12) (AID 2283204). An outline of the steps:
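Single-concentration duplicates (25 uM) preceded singleton concentration-response up to 50 uM for chemicals passing threshold. Cell-free recombinant PTPN12 activity was read 1.33 h after dosing via fluorescence after mobility-shift separation; loss of signal versus DMSO.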

The target in experiment [6] is Tyrosine-protein phosphatase non-receptor type 13 (Homo sapiens) (UniProt Q12923). The experiment in a line: NVS_ENZ_hPTPN13: NovaScreen (NVS) Enzymatic Assay for human Protein Tyrosine Phosphatase Non-receptor Type 13 (PTPN13) (AID 2283205). A digest of the protocol:
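Cell-free assay of recombinant human PTPN13 with a fluorescent substrate, product separated by electrophoretic mobility shift and read 0.5 h after dosing. Primary screen at 25 uM in duplicate, then concentration-response up to 50 uM. Loss of signal fitted against DMSO.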

For experiment [7], the target named is Tyrosine-protein phosphatase non-receptor type 14 (Homo sapiens) (UniProt Q15678). The experiment in a line: NVS_ENZ_hPTPN14: NovaScreen (NVS) Enzymatic Assay for human Protein Tyrosine Phosphatase Non-receptor Type 14 (PTPN14) (AID 2283206). A digest of the protocol: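 Cell-free recombinant human PTPN14 with fluorescent substrate, read 0.5 h after dosing by fluorescence and electrophoretic mobility shift separating substrate from product. Primary screen at 25 uM in duplicate; hits run to 50 uM maximum; loss of signal versus DMSO.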

Experiment [8] concerns the target human Protein Tyrosine Phosphatase Non-receptor Type 4 (PTPN4), PTPN4 (gene 5775) (UniProt P29074). Put plainly: NVS_ENZ_hPTPN4: NovaScreen (NVS) Enzymatic Assay for human Protein Tyrosine Phosphatase Non-receptor Type 4 (PTPN4) (AID 2283208). A digest of the protocol:
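Cell-free assay of PTPN4 expressed in Sf9 cells, using a fluorescent substrate with product separated by mobility shift; read 1.33 h after dosing. Single-point screen at 25 uM, then concentration-response up to 50 uM. Loss of signal relative to DMSO.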

Experiment [9] deals with human Protein Tyrosine Phosphatase Non-receptor Type 9 (PTPN9), PTPN9 (gene 5780) (UniProt P43378). The experiment in a line: NVS_ENZ_hPTPN9: NovaScreen (NVS) Enzymatic Assay for human Protein Tyrosine Phosphatase Non-receptor Type 9 (PTPN9) (AID 2283209). A digest of the protocol: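 Sf9-expressed enzyme in a cell-free assay, fluorescence read 1.33 h after dosing with mobility-shift separation of substrate and product. Tested at 25 uM in duplicate, then up to 50 uM; signal loss versus DMSO.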

Experiment [10] concerns the target human Protein Tyrosine Phosphatase Receptor Type B (PTPRB), PTPRB (gene 5787) (UniProt P23467). Put plainly: NVS_ENZ_hPTPRB: NovaScreen (NVS) Enzymatic Assay for human Protein Tyrosine Phosphatase Receptor Type B (PTPRB) (AID 2283211). A digest of the protocol: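 Recombinant human PTPRB with a fluorescent substrate, product separated by electrophoretic mobility shift; read 1 h after dosing. Primary screen in duplicate at 25 uM; actives then retested in concentration series; loss of signal versus DMSO.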

For experiment [11], the target named is human Protein Tyrosine Phosphatase Receptor Type F (PTPRF), PTPRF (gene 5792) (UniProt P10586). The experiment in a line: NVS_ENZ_hPTPRF: NovaScreen (NVS) Enzymatic Assay for human Protein Tyrosine Phosphatase Receptor Type F (PTPRF) (AID 2283213). A digest of the protocol:
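Cell-free fluorescence enzyme assay with recombinant protein and substrate; product separated by electrophoretic mobility shift. Read 1 h after dosing, single 25 uM duplicate screen, then concentration-response up to 50 uM; loss of signal vs DMSO.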

The target of experiment [12] is human Sirtuin 2 (SIRT2), SIRT2 (gene 22933) (UniProt Q8IXJ6). The experiment in a line: NVS_ENZ_hSIRT2: NovaScreen (NVS) Enzymatic Assay for human Sirtuin 2 (SIRT2) (AID 2283217). An outline of the steps:
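Cell-free recombinant human SIRT2, fluorescent substrate with product separated by electrophoretic mobility shift, 1 hr. Screened in duplicate at 25 uM; hits rerun singly in concentration-response up to 50 uM, relative to DMSO.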

The target in experiment [13] is human Sirtuin 1 (SIRT1), SIRT1 (gene 23411) (UniProt Q96EB6). The experiment in a line: NVS_ENZ_hSIRT1: NovaScreen (NVS) Enzymatic Assay for human Sirtuin 1 (SIRT1) (AID 2283219). An outline of the steps:
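Cell-free recombinant SIRT1 with a fluorescent substrate; substrate and product separated by electrophoretic mobility shift and read by fluorescence intensity, 1 h after dosing. Primary screen at 25 uM in duplicate; hits re-run in concentration-response up to 50 uM, relative to DMSO.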

Experiment [14] deals with Tyrosine-protein phosphatase non-receptor type 11 (Homo sapiens) (UniProt Q06124). The experiment in a line: NVS_ENZ_hPTPN11: NovaScreen (NVS) Enzymatic Assay for human Protein Tyrosine Phosphatase Non-receptor Type 11 (PTPN11) (AID 2283202). A digest of the protocol:
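Recombinant human PTPN11 activity on a fluorescent substrate, with substrate/product separated by electrophoretic mobility shift; read 0.5 h after dosing, loss of signal vs DMSO. Duplicate 25 uM screen, then concentration-response up to 50 uM.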

Experiment [15] deals with human Sirtuin 3 (SIRT3), SIRT3 (gene 23410) (UniProt Q9NTG7). Put plainly: NVS_ENZ_hSIRT3: NovaScreen (NVS) Enzymatic Assay for human Sirtuin 3 (SIRT3) (AID 2283222). An outline of the steps:
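Cell-free enzyme assay with recombinant protein and fluorescent substrate, product separated by electrophoretic mobility shift; read 1 hour after dosing. Screened in duplicate at 25 uM, then singleton concentration-response up to 50 uM; loss of signal versus DMSO.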

Experiment [16] deals with human Phosphodiesterase 10 (PDE10), PDE10A (gene 10846) (UniProt Q9Y233). The experiment in a line: NVS_ENZ_hPDE10: NovaScreen (NVS) Enzymatic Assay for human Phosphodiesterase 10 (PDE10) (AID 2283195). An outline of the steps: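 Recombinant human PDE10 with fluorescent substrate, 1 h, product separated by electrophoretic mobility shift. Loss of enzyme activity fitted against DMSO; initial screen 25 uM in duplicate, actives run to 50 uM maximum.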

The target of experiment [17] is human Protein Phosphatase, Mg2+/Mn2+ Dependent 1A (PPM1A), PPM1A (gene 5494) (UniProt P35813). The experiment in a line: NVS_ENZ_hPPM1A: NovaScreen (NVS) Enzymatic Assay for human Protein Phosphatase, Mg2+/Mn2+ Dependent 1A (PPM1A) (AID 2283198). A digest of the protocol: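 Cell-free recombinant PPM1A phosphatase assay with fluorescent substrate, read 1 h after dosing by electrophoretic mobility shift. Chemicals screened in duplicate at 25 uM, then in concentration-response up to 50 uM; loss of activity versus DMSO.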

For experiment [18], the target named is human Protein Tyrosine Phosphatase Non-receptor Type 6 (PTPN6), PTPN6 (gene 5777) (UniProt P29350). The experiment in a line: NVS_ENZ_hPTPN6: NovaScreen (NVS) Enzymatic Assay for human Protein Tyrosine Phosphatase Non-receptor Type 6 (PTPN6) (AID 2283210). A digest of the protocol: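 Cell-free assay with recombinant PTPN6 expressed in SF9 cells, fluorescent substrate, product separated from substrate by electrophoretic mobility shift; read 1.33 hours after dosing. Primary screen in duplicate at 25 uM, actives retested in concentration series; DMSO baseline.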

For experiment [19], the target named is human Protein Tyrosine Phosphatase Receptor Type M (PTPRM), PTPRM (gene 5797) (UniProt P28827). The experiment in a line: NVS_ENZ_hPTPRM: NovaScreen (NVS) Enzymatic Assay for human Protein Tyrosine Phosphatase Receptor Type M (PTPRM) (AID 2283215). A digest of the protocol: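 Cell-free recombinant PTPRM with fluorogenic substrate; product separated from substrate by electrophoretic mobility shift and read by fluorescence, 1.33 h after dosing. Primary screen single concentration (25 uM) in duplicate; actives retested in concentration series; loss of signal versus DMSO.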

One may read the AC50 as the midpoint of the concentration-response curve, whichever way the signal moves.

Sequence of human Sirtuin 2 (SIRT2), SIRT2 (gene 22933) (Q8IXJ6 whole entry, looked up): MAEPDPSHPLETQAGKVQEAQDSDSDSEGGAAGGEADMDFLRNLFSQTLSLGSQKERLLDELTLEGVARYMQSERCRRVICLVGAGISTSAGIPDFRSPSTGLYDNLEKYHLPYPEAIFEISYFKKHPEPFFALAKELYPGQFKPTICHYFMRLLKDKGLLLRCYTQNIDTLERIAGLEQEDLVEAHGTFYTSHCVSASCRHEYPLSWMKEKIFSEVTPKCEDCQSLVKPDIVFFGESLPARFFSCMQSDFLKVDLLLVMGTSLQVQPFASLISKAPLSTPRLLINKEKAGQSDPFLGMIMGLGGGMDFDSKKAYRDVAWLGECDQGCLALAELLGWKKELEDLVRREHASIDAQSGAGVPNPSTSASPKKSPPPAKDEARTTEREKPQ
Sequence of human Phosphoinositide 3-kinase alpha (PI3Ka), PIK3CA (gene 5290) (P42336 whole entry, looked up): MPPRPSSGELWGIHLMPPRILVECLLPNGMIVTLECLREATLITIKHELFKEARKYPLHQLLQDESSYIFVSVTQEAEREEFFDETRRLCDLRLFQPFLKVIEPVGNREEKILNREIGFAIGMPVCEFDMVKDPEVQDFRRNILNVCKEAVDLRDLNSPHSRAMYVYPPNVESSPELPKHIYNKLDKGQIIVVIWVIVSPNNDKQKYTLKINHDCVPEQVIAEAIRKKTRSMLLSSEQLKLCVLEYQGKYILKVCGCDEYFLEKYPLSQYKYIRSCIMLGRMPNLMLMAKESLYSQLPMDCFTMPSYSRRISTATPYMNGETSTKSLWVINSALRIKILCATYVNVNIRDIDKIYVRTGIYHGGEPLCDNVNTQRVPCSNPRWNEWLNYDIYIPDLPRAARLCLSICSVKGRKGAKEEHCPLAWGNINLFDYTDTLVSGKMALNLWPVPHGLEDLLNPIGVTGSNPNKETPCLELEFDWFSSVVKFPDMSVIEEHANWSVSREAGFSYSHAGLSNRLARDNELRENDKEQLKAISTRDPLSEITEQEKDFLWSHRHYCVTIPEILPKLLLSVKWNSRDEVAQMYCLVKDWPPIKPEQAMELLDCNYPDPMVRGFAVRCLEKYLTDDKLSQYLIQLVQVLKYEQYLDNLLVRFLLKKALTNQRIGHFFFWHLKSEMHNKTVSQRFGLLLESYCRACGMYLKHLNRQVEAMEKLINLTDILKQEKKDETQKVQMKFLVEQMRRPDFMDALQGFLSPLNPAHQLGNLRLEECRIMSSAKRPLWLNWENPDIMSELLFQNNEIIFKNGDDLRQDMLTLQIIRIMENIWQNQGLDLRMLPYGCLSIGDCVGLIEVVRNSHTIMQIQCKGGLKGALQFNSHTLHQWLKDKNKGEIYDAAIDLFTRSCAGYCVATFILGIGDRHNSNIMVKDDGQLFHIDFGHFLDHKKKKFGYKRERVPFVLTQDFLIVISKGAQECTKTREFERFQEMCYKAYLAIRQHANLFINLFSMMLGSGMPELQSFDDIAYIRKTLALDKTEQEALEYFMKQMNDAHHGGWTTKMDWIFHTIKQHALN
Sequence of human Phosphodiesterase 10 (PDE10), PDE10A (gene 10846) (Q9Y233 whole entry, looked up): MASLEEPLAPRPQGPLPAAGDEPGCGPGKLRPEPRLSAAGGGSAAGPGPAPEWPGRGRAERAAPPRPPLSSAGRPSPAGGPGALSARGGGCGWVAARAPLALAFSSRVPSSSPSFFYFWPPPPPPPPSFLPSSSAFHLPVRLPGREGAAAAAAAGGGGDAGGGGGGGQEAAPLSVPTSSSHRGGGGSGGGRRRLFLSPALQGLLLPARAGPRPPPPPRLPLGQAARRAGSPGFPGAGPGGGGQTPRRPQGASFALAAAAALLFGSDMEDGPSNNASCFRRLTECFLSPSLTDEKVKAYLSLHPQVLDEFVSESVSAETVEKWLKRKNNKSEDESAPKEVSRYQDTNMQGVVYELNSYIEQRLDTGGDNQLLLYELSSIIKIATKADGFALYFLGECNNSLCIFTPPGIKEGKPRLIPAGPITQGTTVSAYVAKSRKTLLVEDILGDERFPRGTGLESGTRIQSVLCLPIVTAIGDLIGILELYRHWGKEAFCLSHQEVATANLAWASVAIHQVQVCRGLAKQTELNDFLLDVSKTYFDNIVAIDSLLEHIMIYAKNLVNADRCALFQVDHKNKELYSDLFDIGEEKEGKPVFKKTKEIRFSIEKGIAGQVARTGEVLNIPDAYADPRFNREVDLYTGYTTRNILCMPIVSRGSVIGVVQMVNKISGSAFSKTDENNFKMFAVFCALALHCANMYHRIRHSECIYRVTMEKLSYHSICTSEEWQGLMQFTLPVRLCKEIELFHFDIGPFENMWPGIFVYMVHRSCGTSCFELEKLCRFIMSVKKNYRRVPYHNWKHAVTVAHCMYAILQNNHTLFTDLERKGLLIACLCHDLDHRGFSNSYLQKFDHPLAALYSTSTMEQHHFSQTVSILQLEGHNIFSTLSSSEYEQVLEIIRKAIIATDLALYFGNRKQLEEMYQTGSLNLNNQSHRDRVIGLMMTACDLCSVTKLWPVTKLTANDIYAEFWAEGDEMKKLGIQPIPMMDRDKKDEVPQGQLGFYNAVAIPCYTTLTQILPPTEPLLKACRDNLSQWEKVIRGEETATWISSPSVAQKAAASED
Sequence of Serine/threonine-protein phosphatase PP1-alpha catalytic subunit (Homo sapiens) (P62136 whole entry, looked up): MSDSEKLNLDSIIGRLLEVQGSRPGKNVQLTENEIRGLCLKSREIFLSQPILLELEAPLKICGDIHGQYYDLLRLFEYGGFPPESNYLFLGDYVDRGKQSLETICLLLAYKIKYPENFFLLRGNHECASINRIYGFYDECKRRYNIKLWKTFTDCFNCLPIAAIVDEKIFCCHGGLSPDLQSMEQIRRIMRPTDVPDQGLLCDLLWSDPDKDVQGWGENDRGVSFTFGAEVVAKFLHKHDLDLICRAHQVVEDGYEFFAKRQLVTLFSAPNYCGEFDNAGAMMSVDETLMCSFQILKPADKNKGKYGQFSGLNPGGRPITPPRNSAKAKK
Sequence of human Protein Tyrosine Phosphatase Non-receptor Type 9 (PTPN9), PTPN9 (gene 5780) (P43378 whole entry, looked up): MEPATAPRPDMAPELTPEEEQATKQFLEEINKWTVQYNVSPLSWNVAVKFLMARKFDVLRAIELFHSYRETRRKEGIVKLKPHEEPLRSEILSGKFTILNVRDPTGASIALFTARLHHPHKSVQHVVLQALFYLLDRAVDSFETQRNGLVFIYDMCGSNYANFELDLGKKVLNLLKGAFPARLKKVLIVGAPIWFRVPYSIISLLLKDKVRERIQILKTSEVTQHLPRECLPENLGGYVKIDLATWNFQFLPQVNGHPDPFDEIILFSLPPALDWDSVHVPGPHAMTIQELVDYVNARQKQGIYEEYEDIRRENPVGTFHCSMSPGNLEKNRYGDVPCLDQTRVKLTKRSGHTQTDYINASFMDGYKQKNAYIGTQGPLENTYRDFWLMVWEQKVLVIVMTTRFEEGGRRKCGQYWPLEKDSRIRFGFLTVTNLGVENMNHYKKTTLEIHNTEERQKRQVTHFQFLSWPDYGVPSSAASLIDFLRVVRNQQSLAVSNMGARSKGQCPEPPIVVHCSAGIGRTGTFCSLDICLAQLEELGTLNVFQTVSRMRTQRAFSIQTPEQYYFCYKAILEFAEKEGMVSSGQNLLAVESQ
Sequence of Tyrosine-protein phosphatase non-receptor type 11 (Homo sapiens) (Q06124 whole entry, looked up): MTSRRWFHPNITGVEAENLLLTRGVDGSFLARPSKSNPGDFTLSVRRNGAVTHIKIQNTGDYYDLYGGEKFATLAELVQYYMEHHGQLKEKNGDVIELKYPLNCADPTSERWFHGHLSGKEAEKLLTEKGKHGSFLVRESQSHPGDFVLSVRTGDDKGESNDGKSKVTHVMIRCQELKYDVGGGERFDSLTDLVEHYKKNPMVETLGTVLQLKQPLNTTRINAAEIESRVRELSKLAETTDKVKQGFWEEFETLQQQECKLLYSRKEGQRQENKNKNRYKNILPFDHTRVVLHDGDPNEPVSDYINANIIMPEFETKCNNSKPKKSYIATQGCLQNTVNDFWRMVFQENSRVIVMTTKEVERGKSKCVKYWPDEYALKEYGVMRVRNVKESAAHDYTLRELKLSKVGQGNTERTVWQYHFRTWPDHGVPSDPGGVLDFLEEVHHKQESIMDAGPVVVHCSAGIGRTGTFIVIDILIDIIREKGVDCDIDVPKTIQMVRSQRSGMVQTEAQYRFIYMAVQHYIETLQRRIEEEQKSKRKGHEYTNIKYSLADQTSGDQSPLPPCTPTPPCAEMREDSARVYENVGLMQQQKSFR
Sequence of human Sirtuin 3 (SIRT3), SIRT3 (gene 23410) (Q9NTG7 whole entry, looked up): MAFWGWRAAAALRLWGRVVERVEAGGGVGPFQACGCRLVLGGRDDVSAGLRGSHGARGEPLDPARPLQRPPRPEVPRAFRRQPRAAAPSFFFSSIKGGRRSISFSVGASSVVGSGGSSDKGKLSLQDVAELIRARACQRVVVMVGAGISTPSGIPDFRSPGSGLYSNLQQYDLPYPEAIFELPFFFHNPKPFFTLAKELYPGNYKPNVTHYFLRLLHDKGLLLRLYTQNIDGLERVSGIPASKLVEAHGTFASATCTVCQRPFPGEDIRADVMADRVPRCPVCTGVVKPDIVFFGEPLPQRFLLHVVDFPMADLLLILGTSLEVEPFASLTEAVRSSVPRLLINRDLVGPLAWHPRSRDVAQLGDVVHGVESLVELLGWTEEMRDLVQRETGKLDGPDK
Sequence of human Protein Phosphatase, Mg2+/Mn2+ Dependent 1A (PPM1A), PPM1A (gene 5494) (P35813 whole entry, looked up): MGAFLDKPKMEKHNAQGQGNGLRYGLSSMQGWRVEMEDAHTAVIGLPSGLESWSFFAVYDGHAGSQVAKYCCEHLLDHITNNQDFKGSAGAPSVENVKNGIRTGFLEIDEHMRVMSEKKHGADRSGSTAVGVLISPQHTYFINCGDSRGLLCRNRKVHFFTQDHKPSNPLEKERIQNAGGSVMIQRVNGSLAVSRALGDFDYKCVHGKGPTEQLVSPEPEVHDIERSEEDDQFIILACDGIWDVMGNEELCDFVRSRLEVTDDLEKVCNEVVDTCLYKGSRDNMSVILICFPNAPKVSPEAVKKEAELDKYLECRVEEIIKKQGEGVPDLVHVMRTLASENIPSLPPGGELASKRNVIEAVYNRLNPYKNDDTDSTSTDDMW

As for `Cc1ccc(N)cc1O`, the compound was classed as inactive in experiment [1], in experiment [2], in [3], in [4], in experiment [5] and in experiment [6]. In addition, the result in experiment [7], in experiment [8], in [9], in experiment [10], in [11] and in [12] was inactive. For the same compound, the call in experiment [13] was inactive.

As for `CC[C@H](C)C(=O)O[C@H]1C[C@@H](C)C=C2C=C[C@H](C)[C@H](CC[C@@H]3C[C@@H](O)CC(=O)O3)[C@H]21`, the call in experiment [2], in experiment [14], in experiment [9], in experiment [12] and in experiment [15] was inactive.

`CCCCCCc1ccc(O)cc1O`: in experiment [3], the outcome was inactive.

For the compound `CC(=O)c1ccc2c(c1)[C@H](NC(=O)c1ccc(F)cc1)[C@@H](O)C(C)(C)O2`, the call in experiment [1] was inactive.

As for `Cn1c(=O)cc(Oc2ccc(F)cc2F)c2cnc(NCC(C)(C)O)nc21`, the AC50 in experiment [16] is 8.25 µM (active).

As for `Cc1ccc(C)c(O)c1`, in experiment [17], the result was inactive.

`CN(C)c1ccc(Cc2ccc(N(C)C)cc2)cc1`: the outcome in [1], in [9] and in experiment [18] was inactive.

As for `CC(C)(O)c1coc(S(=O)(=O)NC(=O)Nc2c3c(cc4c2CCC4)CCC3)c1`, in experiment [17], the compound was classed as inactive.

In the case of `O=C(O)c1cccc(Oc2ccccc2)c1`, the call in [1], in [16], in [2], in [3], in [14] and in [5] was inactive. Also, the call in experiment [8], in experiment [9], in [10], in experiment [11], in experiment [19] and in [13] was inactive. In experiment [6], the AC50 is 0.119 µM (active).

With `Cn1c(=O)c2c(ncn2C)n(C)c1=O`, the AC50 in experiment [16] was 25 µM (active).

Turning to `COc1cccc(-c2ccc(/C=C\CN3CCCCCC3)cc2Cl)c1`, the AC50 was 22.6 µM (active) in [16], 16.6 µM (active) in experiment [12] and 3.06 µM (active) in experiment [15].

In the case of `CC[C@H]1CC[C@H](NCc2cc3c(cc2OC)[C@H]2C[C@H]2C(=O)N3C)[C@H](c2ccccc2)N1`, in experiment [16], the outcome was inactive.
